Experiment [1] in a line: qHTS of pediatric cancer cell lines to identify multiple opportunities for drug repurposing: Primary screen for RD cells (AID 1347104).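 Note: plate controls were DMSO for no effect and bortezomib for full effect; nearly all actives have a fitted effect of over 55% in size.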 In outline:
(§1)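 Plated cells (500-1,000 per well, growth media) were allowed to settle for 5 hours, treated with compound dilutions for 48 hours, then lysed with CellTiter-Glo for 15 min at room temperature before luminescence reading.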
A general note: In qHTS, concentration-response curves come from the screen itself.

Experiment [2] is described as follows: qHTS of pediatric cancer cell lines to identify multiple opportunities for drug repurposing: Primary screen for MG 63 (6-TG R) cells (AID 1347105). Note: % is set by controls: 0 for no effect and ±100 for the full control effect; nearly all actives have a fitted effect of over 50% in size. In outline:
as §1

Experiment [3] in a line: qHTS of pediatric cancer cell lines to identify multiple opportunities for drug repurposing: Primary screen for Rh30 cells (AID 1347107). Note: series mostly up to about 46 µM; % is set by controls: 0 for no effect and ±100 for the full control effect; nearly all actives have a fitted effect of over 75% in size. In outline: (§2)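 Cells (500-1,000/well) in growth media were settled 5 h at 37 degrees C, then given compounds for 48 h. Viability was read as CellTiter-Glo luminescence. Primary runs used MIPE at 11 points (0.78 nM-46 µM) and NPC at 8 points (0.59 nM-46 µM); follow-ups used 11 points.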

Experiment [4] is described as follows: qHTS of pediatric cancer cell lines to identify multiple opportunities for drug repurposing: Primary screen for Rh41 cells (AID 1347108).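 Note: series mostly up to about 46 µM; luminescence drop marks cytotoxic hits; nearly all actives have a fitted effect of over 70% in size.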 In outline:
as §1

A short description of experiment [5]: qHTS of pediatric cancer cell lines to identify multiple opportunities for drug repurposing: Primary screen for control Hh wild type fibroblast cells (AID 1347106).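 Note: series mostly up to about 46 µM; % is set by controls: 0 for no effect and ±100 for the full control effect; a drop in luminescence marks cytotoxicity and a rise apparent proliferation; nearly all actives have a fitted effect of over 55% in size.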 In outline: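 Viability after 48 h compound treatment at 37C, 500-1,000 cells/well, read as ATP luminescence with CellTiter-Glo. Primary screens used 11-point (MIPE, 0.78 nM-46 µM) or 8-point (NPC, 0.59 nM-46 µM) final concentrations; follow-up screens used 11-point dilutions.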

The nature of experiment [6]: qHTS of pediatric cancer cell lines to identify multiple opportunities for drug repurposing: Confirmatory screen for NB1643 cells (AID 1347109).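 For activity change, negative = cytotoxic: plate controls were DMSO for no effect and bortezomib for full effect.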 Note: nearly all actives have a fitted effect of over 45% in size. Note: potency is the fitted concentration of half-maximal effect. In outline:
as §2

Experiment [7] is described as follows: qHTS of pediatric cancer cell lines to identify multiple opportunities for drug repurposing: Confirmatory screen for A673 cells (AID 1347110).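 Note: cells exposed to compound for 48 h before the viability read; nearly all actives have a fitted effect of over 65% in size.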 Note: potency is the fitted concentration of half-maximal effect. In outline: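 Concentration-response curves came straight from titrations: 11 points (0.78 nM to 46 µM) for MIPE and several concentrations (0.59 nM to 46 µM) for NPC in primary, 11 points in follow-up. Readout: ATP luminescence at 48 h.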

The nature of experiment [8]: qHTS of pediatric cancer cell lines to identify multiple opportunities for drug repurposing: Confirmatory screen for BT-12 cells (AID 1347112). Note: % is set by controls: 0 for no effect and ±100 for the full control effect; nearly all actives have a fitted effect of over 55% in size. In outline:
as §2

Experiment [9] can be described thus: qHTS of pediatric cancer cell lines to identify multiple opportunities for drug repurposing: Confirmatory screen for LAN-5 cells (AID 1347113). Note: nearly all actives have a fitted effect of over 65% in size. Note: potency is the fitted concentration of half-maximal effect. In outline:
as §2

The nature of experiment [10]: qHTS of pediatric cancer cell lines to identify multiple opportunities for drug repurposing: Confirmatory screen for DAOY cells (AID 1347114). Note: % is set by controls: 0 for no effect and ±100 for the full control effect; nearly all actives have a fitted effect of over 65% in size. In outline: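 Viability measured as metabolically active cells via CellTiter-Glo luminescence following 48 hours of compound exposure, 11-point dilutions in confirmatory testing. 500-1,000 cells/well plated 5 hours before dosing; controls were DMSO and 2.3 µM bortezomib.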

Experiment [11] in a line: qHTS of pediatric cancer cell lines to identify multiple opportunities for drug repurposing: Confirmatory screen for TC32 cells (AID 1347118).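 Note: potency is the fitted concentration of half-maximal effect; cells exposed to compound for 48 h before the read; nearly all actives have a fitted effect of over 65% in size.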 In outline: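 TC32 cells, 500-1,000/well in growth medium, compound-treated 48 h at 37 °C; viability from CellTiter-Glo luminescence. Primary screen: MIPE 11-point (0.78 nM–46 µM final), NPC 8-point (0.59 nM–46 µM final); confirmatory at 11-point dilutions.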

Experiment [12] in a line: qHTS of pediatric cancer cell lines to identify multiple opportunities for drug repurposing: Confirmatory screen for MG 63 (6-TG R) cells (AID 1347119). Note: nearly all actives have a fitted effect of over 55% in size. Note: potency is the fitted concentration of half-maximal effect. In outline:
as §2

Experiment [13] can be described thus: qHTS of pediatric cancer cell lines to identify multiple opportunities for drug repurposing: Confirmatory screen for control Hh wild type fibroblast cells (AID 1347121).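 Note: plate controls were DMSO for no effect and bortezomib for full effect; nearly all actives have a fitted effect of over 70% in size.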 In outline: as §2
The nature of experiment [14]: qHTS of pediatric cancer cell lines to identify multiple opportunities for drug repurposing: Confirmatory screen for Rh41 cells (AID 1347123).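 For activity change, negative = cytotoxic: plate controls were DMSO for no effect and bortezomib for full effect.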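 Note: 48 h compound exposure; nearly all actives have a fitted effect of over 60% in size.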 Note: potency is the fitted concentration of half-maximal effect. In outline: as §2
The nature of experiment [15]: qHTS of pediatric cancer cell lines to identify multiple opportunities for drug repurposing: Confirmatory screen for OHS-50 cells (AID 1347128). In outline: as §2
A short description of experiment [16]: qHTS of pediatric cancer cell lines to identify multiple opportunities for drug repurposing: Confirmatory screen for NB-EBc1 cells (AID 1347115). For activity change, negative = cytotoxic: % is set by controls: 0 for no effect and ±100 for the full control effect.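 Note: cells exposed to compound for 48 h before the viability read; nearly all actives have a fitted effect of over 45% in size.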 Note: potency is the fitted concentration of half-maximal effect. In outline: as §2
Experiment [17] in a line: qHTS of pediatric cancer cell lines to identify multiple opportunities for drug repurposing: Confirmatory screen for BT-37 cells (AID 1347117).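 For activity change, negative = cytotoxic: plate controls were DMSO for no effect and bortezomib for full effect.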 Note: nearly all actives have a fitted effect of over 55% in size. Note: potency is the fitted concentration of half-maximal effect. In outline:
as §2

A short description of experiment [18]: qHTS of pediatric cancer cell lines to identify multiple opportunities for drug repurposing: Confirmatory screen for RD cells (AID 1347124). In outline: as §2
The nature of experiment [19]: qHTS of pediatric cancer cell lines to identify multiple opportunities for drug repurposing: Confirmatory screen for Saos-2 cells (AID 1347127). Note: nearly all actives have a fitted effect of over 60% in size. Note: potency is the fitted concentration of half-maximal effect. In outline: as §2
Experiment [20] in a line: qHTS of pediatric cancer cell lines to identify multiple opportunities for drug repurposing: Confirmatory screen for U-2 OS cells (AID 1347122). In outline: as §2

Inconclusive results are not listed. Unmarked numbers belong to inactive results. Activity calls are given as the source filed them. Calls come from the whole dose curve; as a rule, active = well fitted curve in the direction sought with a large enough effect; inconclusive = small, poorly fitted or top-dose-only effect, or another doubt; inactive = no such curve, though single readings can be large; an effect the other way counts as inactive or inconclusive.

As for `COc1cc(OC)nc(O[C@H](C(=O)O)C(OC)(c2ccccc2)c2ccccc2)n1`, the Potency entry in [1], in experiment [2], in experiment [3] and in [4] was “inactive” throughout.
On to `CC(C)C(=O)Nc1cccc(C2CN3CCSC3=N2)c1` (stereo not drawn), for which the Potency entry in experiment [1], in [2], in [5] and in experiment [4] was “inactive” each time.
As to `O=C(O)C1CCC1`, the Potency entry in experiment [1], in experiment [2], in experiment [5] and in [4] was “inactive” each time.
With `CC(=O)c1ccc(O)c(C(N)=O)c1`, the Potency result in [1], in experiment [2], in [3] and in [4] was “inactive” each time.
Turning to `C[N+]1(CC2COC(c3ccccc3)(c3ccccc3)O2)CCCCC1` (stereo not drawn), the Potency result in experiment [1], in experiment [2], in experiment [5] and in experiment [4] was “inactive” each time.
In the case of `CC(=O)OCC(=O)[C@@]1(O)CCC2C3CCC4=CC(=O)CC[C@]4(C)C3[C@@H](O)C[C@@]21C` (stereo partly drawn), the Potency entry in experiment [1], in [2], in experiment [5], in experiment [3], in [6] and in experiment [8] was “inactive” in each case. Also, the Potency entry in experiment [9], in experiment [10], in [12], in experiment [13] and in experiment [15] was “inactive” each time. The Potency is 16.5 µM (active) in [7], 26.1 µM (active) in experiment [11] and 11.7 µM (active) in [14].
For the compound `CCCCOC(=O)CCCCCCCCC(=O)OCCCC`, the Potency entry in experiment [1], in [2], in experiment [5] and in experiment [4] was “inactive” each time.
For `Cn1cc(S(C)=O)c(=O)c2ccc(F)cc21` (stereo not drawn), the Potency entry in experiment [1], in [2], in experiment [5] and in [4] was “inactive” each time.
With `Brc1ccccc1-c1ccccc1`, the Potency result in experiment [1], in experiment [2], in experiment [5] and in experiment [4] was “inactive” in each case.
As for `COc1cc2c(cc1OC)CN(C(=O)[C@H](C)N[C@@H](CCc1ccccc1)C(=O)O)[C@H](C(=O)O)C2`, the Potency result in [1], in experiment [2], in experiment [3] and in experiment [4] was “inactive” each time.
With `O=C(CCOCCOCCOCCOCCC(=O)Nc1c(I)cc(I)c(C(=O)O)c1I)Nc1c(I)cc(I)c(C(=O)O)c1I`, the Potency result in experiment [1], in experiment [2], in [3] and in experiment [4] was “inactive” in each case.
Take `CC1CN(c2cc3c(cc2F)c(=O)c(C(=O)O)cn3-c2ccc(F)cc2F)CCN1` (stereo not drawn): the activity change, negative = cytotoxic is -4.55% [at 4.84 µM] in [1], 29.5% [at 4.84 µM] in experiment [2], -8.43% [at 4.84 µM] in experiment [5] and 11.4% [at 4.84 µM] in experiment [4].
For `Nc1ncnc2c1ncn2Cc1c(F)cccc1Cl`, the Potency entry in experiment [1], in experiment [2], in experiment [5] and in [4] was “inactive” throughout.
For the compound `O=C1OC2(c3ccccc31)c1cc(I)c(O)c(I)c1Oc1c2cc(I)c(O)c1I`, the Potency result in experiment [1], in [2], in experiment [5] and in experiment [4] was “inactive” in each case.
As to `C[C@H]1C[C@H]2[C@@H]3CCC4=CC(=O)C=C[C@]4(C)[C@H]3C(=O)C[C@]2(C)[C@@]1(O)C(=O)CO`, the Potency result in experiment [1], in [2], in experiment [5], in [3], in [4] and in experiment [10] was “inactive” in each case. Besides, the Potency in experiment [6] is 2.61 µM (active); in experiment [9] it was 2.93 µM (active); in [16], 8.27 µM (active); in [17], 2.93 µM (active); in experiment [12] it was 4.65 µM (active); in experiment [18] it was 2.93 µM (active). For the same compound, in experiment [19], the Potency is 3.69 µM (active).
Consider `O=C1[C@@H]2[C@H]3CC[C@H](C3)[C@@H]2C(=O)N1CCCCN1CCN(c2ncccn2)CC1`, for which the Potency result in experiment [1], in experiment [2], in experiment [3] and in experiment [4] was “inactive” throughout.
In the case of `C[C@H]1C[C@@H]2[C@H]([C@@H](O)C[C@@]3(C)[C@H]2CC[C@]3(O)C(=O)CO)[C@@]2(C)C=CC(=O)C=C12`, the Potency result in experiment [1], in experiment [2], in [5], in [3], in experiment [4] and in experiment [7] was “inactive” in each case. In addition, the Potency entry in experiment [8], in [10], in experiment [16], in [13], in experiment [20] and in [14] was “inactive” in each case. Also, the Potency result in experiment [15] is “inactive”.
As to `CCOc1ccccc1OCC1CNCCO1` (stereo not drawn), the Potency result in experiment [1], in experiment [2], in experiment [5] and in experiment [4] was “inactive” throughout.
As to `C[N+](C)(CCOc1ccccc1)Cc1cccs1`, the Potency result in [1], in [5] and in [3] was “inactive” throughout.
Turning to `C[N+]1(C)CCC(OC(=O)C(O)(c2ccccc2)C2CCCC2)C1` (stereo not drawn), the Potency result in experiment [1], in [2], in experiment [3] and in experiment [4] was “inactive” each time.
With `CO/N=C(/C(=O)N[C@@H]1C(=O)N2C(C(=O)O)=C(Cn3nnc(C)n3)CS[C@H]12)c1csc(N)n1`, the Potency entry in experiment [1], in experiment [2], in experiment [3] and in experiment [4] was “inactive” each time.
As to `C[C@@]12CCC[C@H]1[C@@H]1CC[C@H]3C[C@@H](O)CC[C@]3(C)[C@H]1CC2`, the Potency result in experiment [1], in experiment [5], in experiment [3] and in experiment [4] was “inactive” in each case.
For `O=C(O)Cn1c(=O)n(Cc2ccc(Br)cc2F)c(=O)c2ccc(Cl)cc21`, the Potency entry in experiment [1], in experiment [2], in experiment [3] and in experiment [4] was “inactive” in each case.
Regarding `CC(C)(c1ccc(O)cc1)c1ccc(O)cc1`, the Potency entry in [1], in [5] and in [3] was “inactive” in each case.
Consider `CCN(CC)CC(=O)OCC(=O)[C@@]1(O)CC[C@H]2[C@@H]3CCC4=CC(=O)CC[C@]4(C)[C@H]3[C@@H](O)C[C@@]21C`, for which the Potency result in experiment [1], in experiment [2], in experiment [3], in experiment [4], in [6] and in [7] was “inactive” each time. For the same compound, the Potency result in experiment [8], in [10], in [16], in experiment [17], in experiment [13] and in [20] was “inactive” each time. Besides, the Potency entry in experiment [14], in experiment [19] and in experiment [15] was “inactive” each time. Also, the Potency in experiment [11] is 11.7 µM (active).

The record behind these values is PubChem BioAssay (NCATS).
